An excerpt weighted towards active compounds, which were near 3.2% of everything screened.
AMA1-RON2 inh = AMA1-RON2 (P. falciparum) interaction inhibition; AID 720542; AlphaScreen AMA1-biotinylated RON2 peptide binding; 360,000 compounds, 0.2% hits; Potency, µM (top dose mostly 58.2 µM), for the others: at the highest dose activity change, negative = inhibition, hits mostly inhibitors;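 also: 0% = vehicle wells and -100% = peptide control; nearly all actives have a fitted effect of over 45% in size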
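AMA1 (3D7) with his tag at 25 nM final met compounds first, then biotinylated RON2 peptide at 25 nM; detection used donor plus acceptor beads, 10 µg/mL apiece, read by AlphaScreen after 30 min at room temperature.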
Sm TGR block = inhibitors of Schistosoma mansoni thioredoxin glutathione reductase; Q962Y6; purified TGR, DTNB reduction, TNB absorbance 405 nm; Potency, µM (doses to about 114 µM), inactives show top-dose activity change, negative = inhibition, usual class: inhibitors; 360,000 compounds, 3% hits; AID 485364; also: nearly all actives have a fitted effect of over 60% in size
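Kinetic colorimetric format: TGR-catalysed, NADPH-driven DTNB reduction monitored via TNB absorbance. Enzyme dispensed at 20 nM; compound exposure 15 min at room temperature before reaction start.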
Tb PYK inh = blocks Trypanosoma brucei pyruvate kinase. Q57TT1. TbPYK enzyme, Kinase-Glo Plus ATP luminescence, 45 min. Potency, µM (doses to about 76.8 µM), for the others: at the top dose activity, negative = inhibition, most hits filed as inhibitors. 410,000 compounds, 0.12% hits. AID 624173; also: nearly all actives have a fitted effect of over 50% in size
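TbPYK + substrate in 50 mM TEA pH 7.2, 100 mM KCl, 10 mM MgCl2, 0.05% BSA, 0.01% Tween-20; cpd pinned; ADP 130 uM final; 45 min RT; Kinase-Glo Plus 10 min; luminescence endpoint.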
LmPK inhibitor = inhibitors of Leishmania mexicana pyruvate kinase | 290,000 compounds, 0.37% hits | AID 1721 | purified LmPK, Kinase-Glo ATP luminescence, 1 h | Q27686 | Potency, µM (titrated, usually from 57.5 µM), without a hit: at the top dose activity change, negative = inhibition, actives largely listed as inhibitors
Target sequence (Q27686 whole entry, looked up): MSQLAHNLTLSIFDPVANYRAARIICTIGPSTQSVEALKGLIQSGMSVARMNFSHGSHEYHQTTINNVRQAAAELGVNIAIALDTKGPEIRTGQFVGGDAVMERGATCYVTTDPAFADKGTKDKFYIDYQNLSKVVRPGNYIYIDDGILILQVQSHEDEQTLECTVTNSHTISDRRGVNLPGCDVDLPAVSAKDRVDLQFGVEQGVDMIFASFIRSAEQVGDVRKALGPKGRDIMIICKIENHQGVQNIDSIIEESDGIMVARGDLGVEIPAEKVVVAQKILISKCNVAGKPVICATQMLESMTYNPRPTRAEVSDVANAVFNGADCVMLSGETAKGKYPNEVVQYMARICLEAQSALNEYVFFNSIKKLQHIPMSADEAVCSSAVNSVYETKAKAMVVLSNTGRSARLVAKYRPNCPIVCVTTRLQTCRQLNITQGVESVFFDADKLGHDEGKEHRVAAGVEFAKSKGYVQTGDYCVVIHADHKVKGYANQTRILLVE
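Screened at intermediate enzyme activity to detect both inhibitors and activators: LmPK at 0.1 nM, with a 0.5 nM enzyme column as activation reference. PEP 0.5 mM, ADP 0.1 mM; ATP detected by luminescence after 1 h.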
RE007 growth inh = less growth of the S. pombe RE007 Vpr strain | S. pombe RE007 Vpr strain, BacTiter-Glo ATP luminescence, 24 h | Potency, µM (top dose mostly 92.2 µM), for the others: at the highest dose activity change, negative = less growth, most hits filed as inhibitors | 360,000 compounds, 0.21% hits | AID 651644; active = well fitted falling curve with a large enough effect; inconclusive = small, poorly fitted or top-dose-only effect; inactive = no such curve, though single readings can be large or run the other way; also: nearly all actives have a fitted effect of over 50% in size
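Fission yeast RE007 carrying one integrated HIV-1 vpr copy, seeded at OD 0.01 in PMG+AL medium with 23 nL pinned compound. Grown 24 h at 30 degrees; viability read by BacTiter-Glo luminescence after 5 min.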
Active calls of the source: *; ? = inconclusive; nt = not tested or not shown; [ ] = another dose, or the depositor's remark. Unless noted, calls follow the shape of the dose curve; as a rule, active = well fitted curve in the direction sought with a large enough effect; inconclusive = small, poorly fitted or top-dose-only effect, or another doubt; inactive = no such curve, though single readings can be large; an effect the other way counts as inactive or inconclusive. Unless noted, % is scaled to controls: 0 for no effect and ±100 for the full control effect; potency is read from the fitted curve at half-maximal effect.

SMILES	AMA1-RON2 inh	Sm TGR block	Tb PYK inh	LmPK inhibitor	RE007 growth inh
COC(=O)c1ccccc1S(=O)(=O)N1CCn2cccc2C1C (centres undefined)	-4%	?	-6%	0%	3%
O=[N+]([O-])c1cc(CN2CCOCC2)c2cccnc2c1O	-11%	35µM*	-7%	-4%	8%
N#CC1=C2SCN(C3CCCCC3)CN2C(=O)CC1c1ccc(F)cc1 (centres undefined)	nt	3.5µM*	?	nt	nt
Oc1ccccc1N=N/C(=N/Nc1ccccc1O)c1ccccc1	9%	-17%	-5%	nt	-5%
COC(=O)C1=C(C(=O)OC)[C@@H]2N(Cc3ccccc3)c3ccccc3[C@@]23C[C@@H](C(=O)OC)N(S(=O)(=O)c2cccs2)C3=N1	nt	nt	nt	-4%[11.5 µM]	nt
O=S(c1ccccc1O)S(=O)c1ccccc1O (centres undefined)	0%	nt	4.5µM*	nt	35µM*
CCCCn1c(NC(=O)c2ccco2)c(C(=O)OCC)c2nc3ccccc3nc21	27%	25µM*	-11%	1%	-7%
CCOc1cc(CNc2ccc(N3CCCCC3)cc2)cc(Br)c1OCC(=O)NC(C)(C)C	20µM*	-17%	-5%	4%	nt
Cc1ccc(S(=O)(=O)c2cn(C)c3cc(N4CCCCCC4)c(F)cc3c2=O)cc1	nt	-4%	-6%	nt	nt
COC(=O)c1ccc([C@H]2Nc3ccc(S(=O)(=O)Nc4ccc(F)cc4)cc3[C@H]3C=CC[C@H]32)cc1	nt	32µM*	-9%	nt	nt
Oc1c(Cl)cc(Cl)cc1C=Nc1ccccc1N1CCCC1	nt	16µM*	nt	0%	nt
Cc1[nH]c(=S)c(C#N)c2c1CCCC2	122%	-17%	3.5µM*	5%	69%
CN(Cc1cc(=O)n2ccsc2n1)C1CCCCC1	8%	32µM*	2%	1%	11%
O=C(Nc1ccc(C(=O)N2CCCCC2)cc1)c1ccccc1Cl	14%	-14%	4%	-9%	36%
COc1ccc(CCNC(=O)CSc2ccc(-c3ccco3)nn2)cc1	2%	13µM*	-12%	-2%	15%
CCCCCOc1ccc(/C=C/C(=O)Nc2sc3c(c2C(=O)OCC)CCC3)cc1OC	nt	-10%	-13%	nt	nt
Nc1nc(CCl)nc(Nc2cccc3ccccc23)n1	18%	16µM*	-5%	0%	-10%
CCc1sc(C(C2C(=O)CC(C)(C)CC2=O)C2C(=O)CC(C)(C)CC2=O)cc1[N+](=O)[O-]	-1%	4µM*	25µM*	-1%	0%
COc1ccc(-c2cc(C(F)(F)F)nc(SCCC(=O)Nc3ccc(O)cc3)n2)cc1	nt	-2%	0%	nt	nt
CCCCn1c(C23CC4CC(CC(C4)C2)C3)n[nH]c1=S	69%	0%	6.3µM*	-15%	8%
CSc1cccc(NC(=O)c2c(Cl)cnn2C)c1	-16%	-6%	1%	1%	-30%
O=C(c1ccncc1)c1ccc(N2CCN(C3CC(=O)N(Cc4cccs4)C3=O)CC2)cc1 (centres undefined)	-7%	?	-7%	-2%	-7%
C/C(=C(/CCOC(=O)C(C)C)SS/C(CCOC(=O)C(C)C)=C(\C)N(C=O)Cc1cnc(C)nc1N)N(C=O)Cc1cnc(C)nc1N	nt	nt	-5%	nt	nt
CN1C(CSCC(F)(F)F)Nc2cc(Cl)c(S(N)(=O)=O)cc2S1(=O)=O (centres undefined)	nt	nt	1%	nt	nt
CCOc1ccc(NC(=O)C2CCCN(c3nn4cc(-c5ccc(OC)cc5)nc4s3)C2)cc1 (centres undefined)	nt	9%	-9%[15.4 µM]	nt	nt
SMILES	AMA1-RON2 inh	Sm TGR block	Tb PYK inh	LmPK inhibitor	RE007 growth inh
COCCn1c(C23CC4CC(CC(C4)C2)C3)n[nH]c1=S	12%	3%	7.9µM*	-27%	17%
O=c1[nH]c2ccc(NC(=S)Nc3ccc(Cl)cc3Cl)cc2[nH]1	6%	11µM*	-2%	4%	4%
Cc1ccc(N(C(=O)Cn2nnc3ccccc32)C(C(=O)NCc2ccco2)c2ccc(C)o2)cc1 (centres undefined)	-1%	?	-3%	7%	-15%
Cc1ccc(C2CC(=O)N3CN(Cc4ccco4)CSC3=C2C#N)cc1 (centres undefined)	5%	0%	?	-3%	-15%
COCc1nnc(NC(=O)CCS(=O)(=O)c2ccccc2)s1	2%	-2%	-19%	-12%	13%
COc1ccc(N2CC(NC(=O)c3cc4ccccc4o3)CC2=O)cc1OC (centres undefined)	nt	4%	-8%	nt	nt
CC(=O)OCC(=O)[C@@]1(O)[C@H](C)C[C@H]2C3C[C@H](F)C4=CC(=O)C=CC4(C)C3[C@@H](O)CC21C (some centres undefined)	nt	nt	-5%	nt	nt
